This is an account of results in PubChem BioAssay (NCI).

Each structure is given as a SMILES string. This is part of a sample that, as a whole, favours compounds with a hit. Of some 83,000 tested, about 20% had one in any assay.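 Testing used 96-well plates and a 48-hour single-concentration exposure. Example: -40 means 40% of the starting cells died.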 A number with no mark means an inactive call. Active and inactive are the calls of the source. Rule for the calls: active = growth percent below 10; inactive = the rest.

Some test systems named below: HCT-15 colon; HT29 colon; SNB-75 CNS; SNB-19 CNS; U251 CNS; SK-MEL-5 melanoma; UACC-62 melanoma; LOX IMVI melanoma; SK-MEL-28 melanoma; SK-MEL-2 melanoma; EKVX NSCLC; SN12C renal; UO-31 renal; TK-10 renal; ACHN renal; CAKI-1 renal; A498 renal; CCRF-CEM leukemia; MOLT-4 leukemia.
Holding throughout (test): NCI-60 one-dose screen, 48 h (100 = growth as untreated, 0 = no growth, -100 = all killed)
Common to all, as to conditions: 10 µM unless noted

For the molecule `CN1CCN(Cc2ccc(NC(=O)c3cncc(C#Cc4cnc5ccc(OCCCS(C)(=O)=O)nn45)c3)cc2C(F)(F)F)CC1`, the growth in the assay with HCT-15 colon was 3.14% (active); in the assay on HT29 colon, -10.8% (active); with SNB-75 CNS it was -91.7% (active); in the assay on SNB-19 CNS, 1.67% (active); in the assay with U251 CNS, -4.26% (active); in the assay with SK-MEL-5 melanoma it was -57% (active). For the same molecule, the growth in the assay with UACC-62 melanoma is -57.3% (active); in the assay with LOX IMVI melanoma, -82.6% (active); with SK-MEL-28 melanoma, -21.8% (active); in the assay with SK-MEL-2 melanoma, -82% (active); in the assay with EKVX NSCLC, -10.7% (active); with SN12C renal, -15.8% (active). Besides, the growth in the assay on UO-31 renal is -12.9% (active); in the assay with TK-10 renal, -6.6% (active); in the assay with ACHN renal, -16.1% (active); with CAKI-1 renal, -14% (active); in the assay on A498 renal it was -90.9% (active); with CCRF-CEM leukemia, 6.43% (active). Besides, in the assay on MOLT-4 leukemia, the growth is 2.88% (active).
In the case of `COc1ccc(NC(=O)CCCCCCNC(=O)C(O)(O)C(F)(F)F)cc1`, the growth is 67.7% in the assay on HCT-15 colon; 23.1% in the assay with HT29 colon; 60.2% with SNB-75 CNS; 66.8% in the assay on SNB-19 CNS; 39.7% with U251 CNS; 17% in the assay on SK-MEL-5 melanoma. The growth with UACC-62 melanoma is 17.4%; in the assay on LOX IMVI melanoma, 35.2%; in the assay on SK-MEL-28 melanoma, 40%; in the assay with SK-MEL-2 melanoma it was 12.7%; in the assay with EKVX NSCLC, 61.7%; in the assay on SN12C renal it was 59.9%. The growth with UO-31 renal is 37.7%; in the assay on ACHN renal, 20.2%; in the assay with CAKI-1 renal it was 26%; in the assay on A498 renal, 41.8%; with CCRF-CEM leukemia, 26.2%; in the assay with MOLT-4 leukemia, 21%.
As to `C#Cc1cc(OC)c(C(=O)Nc2ccc(F)cc2C(=O)Nc2cccc(S(=O)(=O)C(F)(F)F)c2)cn1`, the growth with HCT-15 colon is -8.48% (active); with HT29 colon it was -30.3% (active); in the assay on SNB-75 CNS it was -80.4% (active); in the assay on SNB-19 CNS it was 17.6%; in the assay with U251 CNS, 0.45% (active); in the assay on SK-MEL-5 melanoma it was -49% (active). The growth was 18.8% in the assay on UACC-62 melanoma; -82.1% (active) in the assay with LOX IMVI melanoma; 50% in the assay with SK-MEL-28 melanoma; 45.1% in the assay with SK-MEL-2 melanoma; 13.9% in the assay on EKVX NSCLC; 17.1% in the assay with SN12C renal. Moreover, the growth with UO-31 renal was -85.1% (active); in the assay with TK-10 renal, 66.6%; in the assay with ACHN renal, -57.4% (active); with CAKI-1 renal, -11.4% (active); in the assay on A498 renal, -18.2% (active); in the assay with CCRF-CEM leukemia, -23.5% (active). In addition, the growth in the assay on MOLT-4 leukemia was -32.9% (active).
For the molecule `O=S(=O)(NCCCNc1nccc(-c2[nH]c(-c3ccccc3)nc2-c2ccc(F)c(O)c2)n1)c1ccc(C(F)(F)F)cc1`, the growth with HCT-15 colon was 38.1%; in the assay with HT29 colon, 94.9%; in the assay with SNB-75 CNS it was -0.845% (active); in the assay with SNB-19 CNS it was 43.2%; in the assay on U251 CNS it was 33.5%; with SK-MEL-5 melanoma it was -0.786% (active). Besides, the growth with UACC-62 melanoma was 2.32% (active); with SK-MEL-28 melanoma it was 30.1%; in the assay on SK-MEL-2 melanoma, 18.8%; in the assay with EKVX NSCLC, 69.7%; in the assay on SN12C renal it was 67.7%; with UO-31 renal it was 91.4%. Besides, the growth is 95.7% in the assay on TK-10 renal; 58.7% in the assay with ACHN renal; 40.5% with CAKI-1 renal; 28.3% with A498 renal; 4.62% (active) in the assay with CCRF-CEM leukemia; 17.2% with MOLT-4 leukemia.
`CC(C)(C)OC(=O)Nc1ccc(-c2cccc(Oc3ccc4nnc(Cl)n4n3)c2)cc1`: the growth in the assay with HCT-15 colon was 65%; with HT29 colon, 84.7%; in the assay on SNB-75 CNS, 126%; in the assay with SNB-19 CNS it was 94.9%; in the assay on U251 CNS, 91.2%; in the assay on SK-MEL-5 melanoma, 19.5%. Also, the growth in the assay with UACC-62 melanoma is 63.6%; with SK-MEL-28 melanoma, 96.9%; with SK-MEL-2 melanoma, 65.8%; in the assay with EKVX NSCLC, 86.7%; with SN12C renal, 78.7%; in the assay with UO-31 renal, 67.6%. In addition, the growth in the assay with TK-10 renal was 71.1%; with ACHN renal, 88%; in the assay on CAKI-1 renal, 83.6%; in the assay on A498 renal, 70.1%; in the assay with CCRF-CEM leukemia, 60.4%; in the assay on MOLT-4 leukemia, 46.3%.
For `COc1ccc(OC)c(NC(=O)CCCCCCNC(=O)C(O)(O)C(F)(F)F)c1`, the growth was 59.4% in the assay with HCT-15 colon; 23.6% in the assay with HT29 colon; 56.1% in the assay on SNB-75 CNS; 63.5% in the assay on SNB-19 CNS; 41.8% in the assay with U251 CNS; 16.6% in the assay with SK-MEL-5 melanoma. In addition, the growth with UACC-62 melanoma was 13%; with LOX IMVI melanoma, 32.3%; with SK-MEL-28 melanoma, 35.6%; with SK-MEL-2 melanoma, 10.6%; in the assay with EKVX NSCLC it was 56%; in the assay with SN12C renal, 58.9%. The growth in the assay with UO-31 renal was 30.3%; in the assay with TK-10 renal, 12.9%; in the assay on ACHN renal, 15.3%; in the assay with CAKI-1 renal, 25.2%; with A498 renal it was 38.3%; with CCRF-CEM leukemia it was 23.5%. Besides, the growth with MOLT-4 leukemia was 20%.
As for `Brc1cc(-c2cc(-c3ccc4c(c3)OC=CO4)[nH]n2)cs1`, the growth in the assay with HCT-15 colon was 51%; in the assay with HT29 colon, 90%; with SNB-75 CNS, 83.5%; in the assay on SNB-19 CNS it was 84.1%; in the assay with U251 CNS it was 81.3%; with SK-MEL-5 melanoma, 87.5%. Further, the growth in the assay on UACC-62 melanoma is 76.9%; in the assay on LOX IMVI melanoma, 80%; with SK-MEL-28 melanoma, 94.2%; in the assay with SK-MEL-2 melanoma, 106%; with EKVX NSCLC, 72.8%; in the assay on SN12C renal, 98.8%. The growth in the assay on UO-31 renal was 71.2%; in the assay on TK-10 renal it was 192%; in the assay with ACHN renal it was 93.7%; in the assay with CAKI-1 renal, 63.8%; with A498 renal, 87.1%; in the assay with CCRF-CEM leukemia, 89.9%. Besides, in the assay on MOLT-4 leukemia, the growth was 78.7%.
